From PubChem BioAssay (EPA / NIEHS) come the findings set out here.

Each structure is given as a SMILES string. Results filed as inconclusive are left out. Calls of active or inactive are those of the source. The calls were made as follows: active = hit-call score of the fitted dose curve at least 0.9, where 1 is the maximum; inconclusive = response in the unintended direction; inactive = score below 0.9.

The term AC50 denotes the midpoint of the concentration-response curve, whichever way the signal moves.

Read-out in assay [1]: xenobiotic metabolism (CYP1A2), CYP1A2 (gene 1544)
Description: CLD_CYP1A2_24hr: CellzDirect (CLD) Gene Expression Assay for xenobiotic metabolism (CYP1A2) at 24 hours (AID 2283683). In short, it runs like this:
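CYP1A2 mRNA induction measured by quantitative nuclease protection (chemiluminescent) in human primary hepatocytes 24 h after multi-concentration chemical dosing with daily fresh solutions. DMSO (0.2%) baseline; positive-direction fitting; morphology-based cytotoxicity noted.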

Read-out in assay [2]: Cytochrome P450 2C19 (Homo sapiens) (UniProt P33261)
The experiment in a line: CLD_CYP2C19_24hr: CellzDirect (CLD) Gene Expression Assay for xenobiotic metabolism (CYP2C19) at 24 hours (AID 2283687).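 Also: activity means mRNA induction above DMSO vehicle baseline.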 An outline of the steps: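 CYP2C19 mRNA was quantified by qNPA chemiluminescence after 24 h of daily dosing of cultured human primary hepatocytes from two donors; vehicle was 0.2% DMSO, and increases over DMSO baseline were fitted.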

Read-out in assay [3]: Cytochrome P450 3A4 (Homo sapiens) (UniProt P08684)
Description: CLD_CYP3A4_24hr: CellzDirect (CLD) Gene Expression Assay for xenobiotic metabolism (CYP3A4) at 24 hours (AID 2283689). In short, it runs like this:
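CYP3A4 mRNA induction read by quantitative nuclease protection (chemiluminescence) 24 hr after dosing. Cultured human hepatocytes (two donor preparations) treated daily, vehicle 0.2% DMSO; phase-contrast morphology annotates cytotoxicity.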

Read-out in assay [4]: ABC Transporter (ABCB1), ABCB1 (gene 5243)
The experiment in a line: CLD_ABCB1_48hr: CellzDirect (CLD) Gene Expression Assay for ABC Transporter (ABCB1) at 48 hours (AID 2283695).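 As to AC50: potency for induction meaning increase of mRNA over DMSO vehicle.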 In short, it runs like this: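 ABCB1 mRNA was measured by quantitative nuclease protection assay (chemiluminescence) 48 h after dosing. Human hepatocyte cultures from two separate donors received fresh dosing solutions daily for two days, with 0.2% DMSO as vehicle. Positive-direction fit against DMSO.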

Read-out in assay [5]: glucuronosyltransferase (UGT1A1), UGT1A1 (gene 54658)
The experiment in a line: CLD_UGT1A1_24hr: CellzDirect (CLD) Gene Expression Assay for glucuronosyltransferase (UGT1A1) at 24 hours (AID 2283696). In short, it runs like this: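 UGT1A1 transcript induction was measured by quantitative nuclease protection assay (chemiluminescence) in human hepatocyte cultures 24 h after daily fresh dosing, with 0.2% DMSO as vehicle and baseline.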

Read-out in assay [6]: xenobiotic metabolism (CYP1A2), CYP1A2 (gene 1544)
The experiment in a line: CLD_CYP1A2_48hr: CellzDirect (CLD) Gene Expression Assay for xenobiotic metabolism (CYP1A2) at 48 hours (AID 2283703). An outline of the steps:
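Cytotoxicity was flagged yes/no from morphology, while CYP1A2 transcript induction was detected by qNPA chemiluminescence after a 48-hour exposure. Human primary hepatocyte cultures from separate donors received fresh dosing solutions daily over two days, with 0.2% DMSO as vehicle and baseline.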

Read-out in assay [7]: Broad substrate specificity ATP-binding cassette transporter ABCG2 (Homo sapiens) (UniProt Q9UNQ0)
Description: CLD_ABCG2_48hr: CellzDirect (CLD) Gene Expression Assay for ABC Transporter (ABCG2) at 48 hours (AID 2283704). An outline of the steps: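 ABCG2 transcript measured at 48 h by quantitative nuclease protection (chemiluminescent) and fitted for increase relative to 0.2% DMSO. Hepatocyte cultures from separate donors got fresh compound daily over two days; morphology annotated cytotoxicity.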

Read-out in assay [8]: xenobiotic metabolism (CYP1A1), CYP1A1 (gene 1543)
Description: CLD_CYP1A1_48hr: CellzDirect (CLD) Gene Expression Assay for xenobiotic metabolism (CYP1A1) at 48 hours (AID 2283705). In short, it runs like this:
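CYP1A1 transcript measured by quantitative nuclease protection (chemiluminescent) 48 h after two daily treatments of human hepatocyte cultures, versus 0.2% DMSO. Morphology-based cytotoxicity flags accompany data; two donor preparations used.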

Read-out in assay [9]: alkyl and aryl transferase (GSTA2), GSTA2 (gene 2939)
Description: CLD_GSTA2_24hr: CellzDirect (CLD) Gene Expression Assay for alkyl and aryl transferase (GSTA2) at 24 hours (AID 2283693). In short, it runs like this: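 GSTA2 transcript levels were quantified by quantitative nuclease protection assay in primary human hepatocytes 24 h after daily dosing with fresh solutions at multiple concentrations; 0.2% DMSO vehicle as baseline, cytotoxicity flagged morphologically.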

Read-out in assay [10]: Cytochrome P450 3A4 (Homo sapiens) (UniProt P08684)
Description: CLD_CYP3A4_48hr: CellzDirect (CLD) Gene Expression Assay for xenobiotic metabolism (CYP3A4) at 48 hours (AID 2283698). An outline of the steps:
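CYP3A4 induction read by qNPA chemiluminescence after 48 h, with fresh dosing solutions on consecutive days, in cultured human hepatocytes (two donors). Vehicle 0.2% DMSO as baseline; microscopy-based cytotoxicity annotated yes/no alongside data.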

Read-out in assay [11]: Cytochrome P450 2B6 (Homo sapiens) (UniProt P20813)
The experiment in a line: CLD_CYP2B6_48hr: CellzDirect (CLD) Gene Expression Assay for xenobiotic metabolism (CYP2B6) at 48 hours (AID 2283699).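 Also: actives raise transcript level above DMSO so potency reflects induction.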 In short, it runs like this:
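CYP2B6 transcript induction, read by quantitative nuclease protection (S1 digestion, chemiluminescent detection) 48 h after dosing, is fitted upward against 0.2% DMSO. Cultured human liver primary cells, two donor preparations, received fresh chemical daily over multiple concentrations.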

Read-out in assay [12]: sulfotransferase (SULT2A), SULT2A1 (gene 6822)
Description: CLD_SULT2A_24hr: CellzDirect (CLD) Gene Expression Assay for sulfotransferase (SULT2A) at 24 hours (AID 2283694). In short, it runs like this: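 mRNA is measured by qNPA: probe hybridisation, S1 nuclease digestion, chemiluminescence, in lysates from human primary hepatocytes harvested 24 h after daily dosing. Vehicle was 0.2% DMSO. Phase-contrast microscopy flagged cytotoxicity (yes/no).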

Read-out in assay [13]: Cytochrome P450 2C9 (Homo sapiens) (UniProt P11712)
The experiment in a line: CLD_CYP2C9_24hr: CellzDirect (CLD) Gene Expression Assay for xenobiotic metabolism (CYP2C9) at 24 hours (AID 2283688). An outline of the steps: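 Induction of CYP2C9 mRNA was quantified by quantitative nuclease protection assay (chemiluminescence), gain of signal versus 0.2% DMSO vehicle, 24 h after dosing. Human primary hepatocytes (two donors) received fresh chemical daily at multiple concentrations; morphology-based cytotoxicity flagged yes/no.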

Read-out in assay [14]: HMG-CoA synthase (HMGCS2), HMGCS2 (gene 3158)
The experiment in a line: CLD_HMGCS2_24hr: CellzDirect (CLD) Gene Expression Assay for HMG-CoA synthase (HMGCS2) at 24 hours (AID 2283691). In short, it runs like this:
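qNPA with S1 nuclease digestion and chemiluminescent detection gave HMGCS2 transcript levels, fitted upward against 0.2% DMSO vehicle. Cultured human hepatocytes (two donors) received fresh compound daily and were harvested at 24 h; phase-contrast morphology flagged cytotoxicity.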

Read-out in assay [15]: Glyceraldehyde-3-phosphate dehydrogenase (Homo sapiens) (UniProt P04406)
Description: CLD_GAPDH_24hr: CellzDirect (CLD) Gene Expression Assay for Baseline Control (Glyceraldehyde 3-phosphate dehydrogenase) at 24 hours (AID 2283692). In short, it runs like this: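 GAPDH baseline-control readout: qNPA chemiluminescent mRNA signal in human primary hepatocytes harvested 24 h after daily dosing, normalised to 0.2% DMSO with positive fitting direction; cytotoxicity annotated by phase-contrast morphology.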

Read-out in assay [16]: Broad substrate specificity ATP-binding cassette transporter ABCG2 (Homo sapiens) (UniProt Q9UNQ0)
The experiment in a line: CLD_ABCG2_24hr: CellzDirect (CLD) Gene Expression Assay for ABC Transporter (ABCG2) at 24 hours (AID 2283685). In short, it runs like this:
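ABCG2 mRNA induction, read as gain of chemiluminescent signal over 0.2% DMSO, was measured by quantitative nuclease protection at 24 h. Cultured human liver hepatocytes were given fresh dosing solutions of test chemicals at several concentrations each day.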

Read-out in assay [17]: Cytochrome P450 2B6 (Homo sapiens) (UniProt P20813)
The experiment in a line: CLD_CYP2B6_24hr: CellzDirect (CLD) Gene Expression Assay for xenobiotic metabolism (CYP2B6) at 24 hours (AID 2283686). In short, it runs like this: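 qNPA chemiluminescent measurement of mRNA at 24 hours in human primary hepatocyte cultures from two donor preparations, with daily fresh dosing and 0.2% DMSO vehicle as baseline. Morphology-based cytotoxicity flagged yes/no.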

Read-out in assay [18]: ABC Transporter (ABCB1), ABCB1 (gene 5243)
The experiment in a line: CLD_ABCB1_24hr: CellzDirect (CLD) Gene Expression Assay for ABC Transporter (ABCB1) at 24 hours (AID 2283684). In short, it runs like this:
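ABCB1 mRNA induction versus 0.2% DMSO vehicle was read by qNPA chemiluminescence at 24 h. Cultured human hepatocytes from two donor preparations received daily fresh dosing, and phase-contrast cytotoxicity calls were annotated alongside the data.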

Chain of Glyceraldehyde-3-phosphate dehydrogenase (Homo sapiens) (P04406 whole entry, looked up): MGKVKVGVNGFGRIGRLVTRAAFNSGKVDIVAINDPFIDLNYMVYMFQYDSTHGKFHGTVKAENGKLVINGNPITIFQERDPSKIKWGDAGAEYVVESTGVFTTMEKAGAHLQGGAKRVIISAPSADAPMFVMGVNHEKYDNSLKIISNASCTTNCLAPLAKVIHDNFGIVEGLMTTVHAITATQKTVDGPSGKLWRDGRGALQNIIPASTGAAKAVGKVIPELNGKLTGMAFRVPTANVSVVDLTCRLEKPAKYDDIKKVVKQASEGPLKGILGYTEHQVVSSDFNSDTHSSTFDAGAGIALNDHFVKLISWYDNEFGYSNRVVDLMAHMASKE
Chain of Cytochrome P450 2C19 (Homo sapiens) (P33261 whole entry, looked up): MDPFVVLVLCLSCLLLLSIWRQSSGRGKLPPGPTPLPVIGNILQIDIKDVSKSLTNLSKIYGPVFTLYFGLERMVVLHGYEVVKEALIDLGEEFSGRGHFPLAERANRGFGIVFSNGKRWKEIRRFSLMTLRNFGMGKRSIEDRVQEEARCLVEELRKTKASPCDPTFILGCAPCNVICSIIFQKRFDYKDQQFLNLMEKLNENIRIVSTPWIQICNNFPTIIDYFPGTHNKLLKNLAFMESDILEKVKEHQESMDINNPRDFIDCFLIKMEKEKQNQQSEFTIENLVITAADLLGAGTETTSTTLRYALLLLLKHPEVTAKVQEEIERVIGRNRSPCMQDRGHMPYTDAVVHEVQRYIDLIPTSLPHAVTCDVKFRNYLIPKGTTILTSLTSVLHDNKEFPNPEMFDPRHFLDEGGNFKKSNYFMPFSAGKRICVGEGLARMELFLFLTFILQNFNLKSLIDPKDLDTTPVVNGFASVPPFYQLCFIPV
Chain of Cytochrome P450 3A4 (Homo sapiens) (P08684 whole entry, looked up): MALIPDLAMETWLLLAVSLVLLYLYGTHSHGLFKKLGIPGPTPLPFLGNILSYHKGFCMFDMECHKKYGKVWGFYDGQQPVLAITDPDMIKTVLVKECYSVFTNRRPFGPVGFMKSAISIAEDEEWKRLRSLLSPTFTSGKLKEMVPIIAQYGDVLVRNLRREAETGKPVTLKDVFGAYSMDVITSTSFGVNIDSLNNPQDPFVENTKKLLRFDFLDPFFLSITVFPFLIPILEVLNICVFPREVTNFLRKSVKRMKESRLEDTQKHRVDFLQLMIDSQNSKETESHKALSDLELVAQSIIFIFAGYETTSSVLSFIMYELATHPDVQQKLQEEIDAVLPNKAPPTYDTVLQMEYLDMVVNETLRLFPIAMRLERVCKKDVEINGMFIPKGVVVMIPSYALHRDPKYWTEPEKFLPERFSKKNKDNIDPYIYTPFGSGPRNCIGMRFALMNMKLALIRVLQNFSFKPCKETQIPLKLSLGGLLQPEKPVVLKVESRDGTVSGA
Chain of Broad substrate specificity ATP-binding cassette transporter ABCG2 (Homo sapiens) (Q9UNQ0 whole entry, looked up): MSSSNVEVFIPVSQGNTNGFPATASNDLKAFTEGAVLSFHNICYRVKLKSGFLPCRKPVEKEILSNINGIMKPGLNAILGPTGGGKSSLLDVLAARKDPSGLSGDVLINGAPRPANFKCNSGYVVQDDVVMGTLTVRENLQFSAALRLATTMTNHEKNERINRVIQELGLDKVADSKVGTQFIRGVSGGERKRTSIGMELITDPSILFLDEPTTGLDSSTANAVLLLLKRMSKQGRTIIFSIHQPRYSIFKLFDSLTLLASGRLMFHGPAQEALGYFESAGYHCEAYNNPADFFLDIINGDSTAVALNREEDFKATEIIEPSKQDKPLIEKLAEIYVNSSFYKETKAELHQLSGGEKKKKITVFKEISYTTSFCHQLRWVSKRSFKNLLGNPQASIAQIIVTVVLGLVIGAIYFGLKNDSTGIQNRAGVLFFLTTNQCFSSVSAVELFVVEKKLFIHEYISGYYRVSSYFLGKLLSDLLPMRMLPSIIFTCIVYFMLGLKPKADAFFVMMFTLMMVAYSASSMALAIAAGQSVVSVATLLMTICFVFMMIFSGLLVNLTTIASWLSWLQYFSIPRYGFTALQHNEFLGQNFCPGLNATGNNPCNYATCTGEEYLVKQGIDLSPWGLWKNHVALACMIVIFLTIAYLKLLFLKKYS

On to `CC(C)(C)C(=O)C(Oc1ccc(Cl)cc1)n1cncn1` (stereo not drawn), for which the AC50 was 9.31 µM (active) in assay [1], 1.63 µM (active) in [3], 12.9 µM (active) in assay [6] and 8.65 µM (active) in assay [8]. The compound was called inactive in assay [2], in assay [4], in assay [5] and in assay [7].
For the compound `COC(=O)N(C(=O)N1CO[C@@]2(C(=O)OC)Cc3cc(Cl)ccc3C2=N1)c1ccc(OC(F)(F)F)cc1`, the AC50 in assay [1] was 1.28 µM (active); in assay [3] it was 6.53 µM (active); in [10] it was 5.15 µM (active); in [6] it was 4.25 µM (active). Moreover, the result in assay [9] and in [5] was inactive.
For the compound `O=C(Nc1ccccc1-c1ccc(Cl)cc1)c1cccnc1Cl`, the AC50 in [1] was 6.74 µM (active); in assay [11], 1.89 µM (active); in assay [6], 4.95 µM (active). Besides, the result in [4] and in [5] was inactive.
As for `CCN(CC)c1nc(C)cc(OP(=S)(OC)OC)n1`, the AC50 in [1] is 3.97 µM (active); in assay [3], 3.81 µM (active); in assay [6], 7.6 µM (active); in assay [8] it was 9.28 µM (active). Further, in assay [5], the outcome was inactive.
For the compound `CCCCC(O)(Cn1cncn1)c1ccc(Cl)cc1Cl` (stereo not drawn), the AC50 in assay [1] is 1.9 µM (active); in assay [3], 1.13 µM (active); in assay [4], 31.9 µM (active); in assay [10] it was 1.89 µM (active); in assay [6], 3.97 µM (active); in assay [8] it was 20 µM (active). In addition, the result in [12], in assay [5] and in assay [7] was inactive.
Turning to `CCOP(=O)(OCC)Oc1nc(Cl)c(Cl)cc1Cl`, the AC50 was 3.42 µM (active) in assay [1], 3.97 µM (active) in assay [3] and 4.58 µM (active) in [6]. Further, the compound was called inactive in assay [13], in assay [14], in assay [15], in assay [9] and in assay [5].
On to `CC(C)C1(C)N=C(c2ncccc2C(=O)O)NC1=O` (stereo not drawn), for which the outcome in assay [16], in assay [2], in assay [15], in [9], in assay [4] and in [5] was inactive. Also, the AC50 was 0.000671 µM (active) in assay [17] and 0.000587 µM (active) in [11].
As to `Cn1c(-c2ccccc2)cc(-c2ccccc2)[n+]1C`, the AC50 in [1] was 0.141 µM (active). The result in assay [3], in assay [15], in assay [9], in [4] and in assay [7] was inactive.
In the case of `COCC(=O)N(c1c(C)cccc1C)C(C)C(=O)OC` (stereo not drawn), the result in assay [18], in assay [2], in [15], in [9], in assay [12] and in assay [4] was inactive. Further, the result in [5] and in [6] was inactive. In [11], the AC50 is 3.08 µM (active).
With `N#Cc1c(Cl)cccc1Cl`, the compound was classed as inactive in assay [18], in assay [3], in [15], in assay [9], in [5] and in [7]. Besides, the result in assay [8] was inactive. In addition, the AC50 in [17] is 4.46 µM (active); in assay [10], 4.83 µM (active).
